Hits are enriched below; roughly 22% of the tested compounds scored in any of these assays.
CYP2C19 act = activators of human cytochrome P450 2C19. recombinant CYP2C19, luciferin-H EGE luminescence; active compounds read high; 0 = fully inhibited enzyme, 1 = untreated enzyme. activation factor at 5 µM. 96,000 tested, under 10 active;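 active = activation factor of at least 2 at 5 µM in the primary screen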
Target sequence (P33261 whole entry, looked up): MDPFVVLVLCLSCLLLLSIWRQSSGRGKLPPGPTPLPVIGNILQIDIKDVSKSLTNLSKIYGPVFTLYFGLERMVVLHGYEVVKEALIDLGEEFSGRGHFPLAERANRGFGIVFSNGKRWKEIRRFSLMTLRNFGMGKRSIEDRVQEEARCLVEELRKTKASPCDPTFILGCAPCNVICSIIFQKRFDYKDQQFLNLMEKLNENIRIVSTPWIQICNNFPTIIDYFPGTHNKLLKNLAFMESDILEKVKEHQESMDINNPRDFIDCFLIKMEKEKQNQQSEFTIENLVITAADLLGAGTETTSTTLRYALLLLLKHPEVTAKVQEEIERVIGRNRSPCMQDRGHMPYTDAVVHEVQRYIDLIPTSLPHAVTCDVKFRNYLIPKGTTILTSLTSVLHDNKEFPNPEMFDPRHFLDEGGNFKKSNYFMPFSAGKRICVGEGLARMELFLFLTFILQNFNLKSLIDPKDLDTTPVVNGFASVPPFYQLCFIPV
CYP2C9 act = activators of human CYP2C9. P11712. recombinant CYP2C9, luciferin-H conversion, luminescence; active compounds read high; factor 1 = untreated enzyme, 0 = blocked. activation factor at 5 µM. 96,000 tested, 1.4% active;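 active = activation factor of 2 or more for CYP2C9 at a 5 µM dose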
CYP2C9 inhib = blocks human cytochrome P450 2C9 | P11712 | CYP2C9 Supersomes, luciferin-H conversion, luminescence | inhibition, % at 5 µM | 96,000 tested, 20% active | AID 777;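 active = blocking of liver enzyme CYP2C9 beyond about 50% at 5 µM, limit read from the data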
Measles CPE = protection of cells from measles virus; Measles virus-infected cells, CPE protection, absorbance; protection (pct of control), % at 4 µM; 140,000 tested, 1.5% active; in the data active = protection mostly above about 24%, no sharp cut-off; inactive = mostly below about 26%
CYP2C19 inhib = human CYP2C19 inhibition; CYP2C19 Supersomes, luciferin-H EGE luminescence, 30 min; AID 778; 96,000 tested, 21% active; inhibition, % at 5 µM;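 active = CYP2C19 inhibition above a set limit at 5 µM in the primary screen, cut at about 50% in these data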
Large screens that a line does not name were inactive.

COC(=O)CC1SC(=O)NC1=Nc1ccc(C)cc1 (stereo not drawn)	CYP2C19 inhib 75.4
CCOC(=O)c1c(N)nn(C(=O)CC)c1-c1ccccc1	none (no result: CYP2C19 act, CYP2C9 act, CYP2C9 inhib, CYP2C19 inhib)
COc1ccccc1-n1c(=S)sc2c(=O)n(Cc3ccco3)c(SC)nc21	CYP2C9 inhib 76, CYP2C19 inhib 64
O=C(Nc1cc(N2CCOCC2)ncn1)Nc1cccc2ccccc12	CYP2C9 act 2
O=C(c1ccccc1[N+](=O)[O-])N1CCN(Cc2ccc3c(c2)OCO3)CC1	none (no result: CYP2C19 act, CYP2C9 act, CYP2C9 inhib, CYP2C19 inhib)
CCCCOc1ccc(S(=O)(=O)Nc2cc(OC)ccc2OC)cc1	CYP2C9 inhib 74.1, CYP2C19 inhib 85.8
COc1ccc(OC)c(C2SCCN2S(C)(=O)=O)c1 (stereo not drawn)	none
Cc1ccc(NC(=O)/C(C#N)=C/c2ccsc2)c(C)c1	none (no result: CYP2C19 act, CYP2C9 act, CYP2C9 inhib, CYP2C19 inhib)
O=C(NCCc1ccc(F)cc1)N1CCOCC1	none
Fc1ccc(N2CCN(C(c3cccs3)c3nnnn3CCc3ccccc3)CC2)cc1 (stereo not drawn)	none (no result: CYP2C19 act, CYP2C9 act, CYP2C9 inhib, CYP2C19 inhib)
CCOC(=O)C1=C(CSc2nccn2C)NC(=O)NC1c1cc(C)ccc1C (stereo not drawn)	none
O=C(CCc1ccccc1)Nc1cc2c(cc1Cl)OCCO2	none (no result: CYP2C19 act, CYP2C9 act, CYP2C9 inhib, CYP2C19 inhib)
COc1ccc(/C=C/C(=O)NC(=S)NNC(=O)c2cccnc2)cc1OC	none
O=C1C2CC=C(Cl)CC2C(=O)N1CN(Cc1ccco1)CN1C(=O)C2CC=C(Cl)CC2C1=O (stereo not drawn)	none
O=C1c2ccccc2-c2onc3ccc(NCc4ccco4)c1c23	CYP2C9 inhib 88, CYP2C19 inhib 55
CCC(Sc1nc(C)cc(C)n1)C(=O)NC1=NN=C(c2ccc(C)cc2)CS1 (stereo not drawn)	none
Cc1nn(-c2ccccc2)c(N)c1N=Nc1ccc(Cl)cc1	none (no result: CYP2C19 act, CYP2C9 act, CYP2C9 inhib, CYP2C19 inhib)
Cc1cc(C)c2nc(SCC(=O)Nc3ccc(S(=O)(=O)N4CCCC4)cc3)c(C)cc2c1	CYP2C9 inhib 88
O=C(O)CCCN1C(=O)/C(=C/c2ccc(-c3nc4ccccc4s3)o2)SC1=S	none
CCOc1ccccc1C(=O)N1CCCCC1C (stereo not drawn)	CYP2C9 inhib 58.0, CYP2C19 inhib 68.9
O=C(CSc1nnc(Cc2cccs2)n1CCc1ccccc1)N1CCCc2ccccc21	none
COc1ccc(C2C(C(=O)Nc3cc(C)on3)c3ccccc3C(=O)N2C)cc1 (stereo not drawn)	CYP2C9 inhib 69
C#CCOc1ccc2c(C)cc(=O)oc2c1	CYP2C19 inhib 64
COC(=O)c1ccc(C2CC(=O)Nc3cc(OC)c(OC)c(OC)c32)cc1 (stereo not drawn)	CYP2C9 inhib 88, CYP2C19 inhib 93
Cc1noc(C)c1COC(=O)COc1ccc2c(C)cc(=O)oc2c1	Measles CPE 39
Cc1cccc(Oc2ncnc3onc(C)c23)c1	none
COc1cccc(NC(=O)c2cccc(OC)c2OC)c1	CYP2C19 inhib 81
O=S(=O)(NC1CCCC1)c1ccc(S(=O)(=O)N2CCc3ccccc32)cc1	none (no result: CYP2C19 act, CYP2C9 act, CYP2C9 inhib, CYP2C19 inhib)
N#C/C(=C(/O)COC(=O)CSc1ccc2ccccc2c1)c1nc2ccccc2[nH]1	none (no result: CYP2C19 act, CYP2C9 act, CYP2C9 inhib, CYP2C19 inhib)
O=C(CN1C(=O)c2ccccc2S1(=O)=O)NC1CCCCCC1	CYP2C19 inhib 65.6
COCCSc1ccccc1C(=O)Nc1ccncc1	CYP2C9 inhib 83.8, CYP2C19 inhib 92.0
O=C1Nc2ccccc2OC1CC(=O)N1CCN(c2cccc(C(F)(F)F)c2)CC1 (stereo not drawn)	CYP2C9 inhib 72
N#C/C(=C\c1sc(N2CCOCC2)nc1-c1ccccc1)C(=O)Nc1cccc2ccccc12	none (no result: CYP2C19 act, CYP2C9 act, CYP2C9 inhib, CYP2C19 inhib)
CCn1c(C(O)c2ccc(C)cc2)nc2ccccc21 (stereo not drawn)	none
COc1cccc(N2CCN(C(=O)C3C4C=CC5(CN(Cc6ccccc6Cl)C(=O)C35)O4)CC2)c1 (stereo not drawn)	CYP2C9 inhib 62
CCOC(=O)c1[nH]c(C)c(C(=O)c2ccc(C)cc2)c1C	CYP2C19 inhib 62.7
CS(=O)(=O)N(CC(=O)NCC1CCCO1)c1ccc(F)c(Cl)c1 (stereo not drawn)	CYP2C19 inhib 60
CCCCn1c(=O)[nH]c(=O)c2c1nc(COC(=O)c1c(C)noc1C)n2CCC	CYP2C9 inhib 97, CYP2C19 inhib 68
Cc1nc2nc(-c3ccc(Cl)cc3)cn2nc1C	CYP2C19 inhib 56
COc1cc(NC(=O)Cc2cccs2)ccc1-n1cnnn1	Measles CPE 29, CYP2C19 inhib 53
Cc1ccc2occ(-c3nn[nH]n3)c(=O)c2c1	none (no result: CYP2C19 act, CYP2C9 act, CYP2C9 inhib, CYP2C19 inhib)
O=C(c1ccccc1OCc1ccccc1Br)N1CCN(c2ncccn2)CC1	CYP2C9 inhib 99, CYP2C19 inhib 97
CCOC(=O)C1=C(C)N=C2c3ccccc3C(=O)C2C1c1ccccc1 (stereo not drawn)	CYP2C9 inhib 56.5
COC(=O)[C@H](Cc1ccccc1)NC(=O)NCCC1=CCCCC1	CYP2C9 inhib 62, CYP2C19 inhib 69
COC(=O)c1ccc(C2/C(=C(\O)c3ccc4c(c3)OCCO4)C(=O)C(=O)N2CCCN(C)C)cc1 (stereo not drawn)	none
CC1CCc2nc(NC(=O)C3COc4ccccc4O3)sc2C1 (stereo not drawn)	none
O=C(NCC1CCCO1)c1ccc(COc2ccc(Br)cc2)cc1 (stereo not drawn)	none (no result: CYP2C19 act, CYP2C9 act, CYP2C9 inhib, CYP2C19 inhib)
Cc1cc(/C=N/n2cnnc2)c(C)n1-c1ccc2c(c1)OCO2	CYP2C9 inhib 88, CYP2C19 inhib 100
Cc1ccc(-c2nc(-c3ccccc3)no2)cc1	CYP2C19 inhib 66
O=[N+]([O-])c1ccc(Sc2nccn2Cc2ccccc2)cc1	CYP2C9 inhib 70, CYP2C19 inhib 96
Cc1ccc(N2C(=O)CSC23C(=O)Nc2ccccc23)cc1 (stereo not drawn)	CYP2C19 inhib 79
CCOC(=O)C1=C(C)OC(N)=C(C(=O)OCC)C1c1ccncc1 (stereo not drawn)	CYP2C9 inhib 99, CYP2C19 inhib 93
O=C(OCCCCN1C(=O)c2ccccc2C1=O)c1n[nH]c2ccccc12	CYP2C9 inhib 86.3, CYP2C19 inhib 83.7
Cc1ccc(-n2ncc3c(NCCCN4CCCC4=O)ncnc32)c(C)c1	none (no result: CYP2C19 act, CYP2C9 act, CYP2C9 inhib, CYP2C19 inhib)
COc1ccc(NS(=O)(=O)c2ccc(SC)cc2)c(OC)c1	CYP2C19 inhib 87
Clc1cc(Sc2ccc(Br)cc2)nnc1-c1ccccc1	CYP2C9 inhib 68, CYP2C19 inhib 54
O=C(Cc1ccccc1)NC(=S)Nc1cc(C(F)(F)F)ccc1Cl	none
COC(=O)c1sc(N2C(=O)c3oc4ccccc4c(=O)c3C2c2cccs2)nc1C (stereo not drawn)	none
N/C(=N\OC(=O)c1cccc(Br)c1)c1ccccc1	none
COc1ccc(OC)c(C(O)c2nc3ccccc3n2C(C)C)c1 (stereo not drawn)	CYP2C19 inhib 74
CC(C)n1cc(NC(=O)c2cc(-c3ccccc3)on2)cn1	none
CCOC(=O)CNC(=O)CN1CCCN(S(=O)(=O)c2ccc(Br)s2)CC1	none
O=C(NC(=S)NCCSc1ccccc1)c1cccnc1	none (no result: CYP2C19 act, CYP2C9 act, CYP2C9 inhib, CYP2C19 inhib)
CCCCCC(=O)N/N=C(\C)c1ccccn1	CYP2C19 inhib 57.1

Screening results: PubChem, several laboratories
